# Laboratory results from PubChem BioAssay (EPA / NIEHS).
# Activity calls are given as the source filed them. Rule for the calls: active = hit-call score of the fitted dose curve at least 0.9, where 1 is the maximum; inconclusive = response in the unintended direction; inactive = score below 0.9.
# Assay: Tanguay_ZF_120hpf_ActivityScore_legacy: (Legacy) Oregon State University Tanguay Lab 120 Hour Post-fertilization zebrafish Assay Score for Activity (AID 2283742);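 for AC50: static exposure from 6 hpf until 120 hpf at 28 °C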
# Protocol: Tanguay_ZF_120hpf_legacy is a whole embryo, multiplexed endpoint assay using zebrafish larvae exposed for 120 hours post fertilization on a 96-well plate.Tanguay_ZF_120hpf_ActivityScore_legacy is one of one assay component(s) measured or calculated from the Tanguay_ZF_120hpf_legacy assay. It is designed to make measurements of developmental malformations and mortality as detected with brightfield microscopy and combines scoring from 18 other assay components measuring more specific morphologies.Data from the assay component Tanguay_ZF_120hpf_ActivityScore_legacy was analyzed into 1 assay endpoints. This assay endpoint, Tanguay_ZF_120hpf_ActivityScore_legacy, was analyzed in the positive analysis fitting direction relative to DMSO as the negative control and baseline of activity. Using a type of morphology reporter, gain-of-signal activity can be used to understand changes in developmentals as they relate to the whole embryo. To generalize the intended target to other relatable targets, this assay endpoint is annotated to the zebrafish development intended target family, where the subfamily is embryonic morphogenesis and mortality.
# Zebrafish husbandry: Tropical 5D wild-type adult zebrafish were housed in at an approximate density of 1000 per 100 gallon tank at the Sinnhuber Aquatic Research Laboratory, Oregon State University, Corvallis, OR. Each tank was kept at standard laboratory conditions of 28C on a 14-h light/10-h dark photoperiod in fish water consisting of reverse osmosis water supplemented with a commercially available salt (Instant Ocean). Spawning funnels were placed into the tanks the night prior, and embryos were collected and staged. To increase bioavailability, the chorion was enzymatically removed using pronase (63.6mg/ml, >/= 3.5U/mg, Sigma-Aldrich: P5147) at 4 hours post fertilization (hpf) using a custom automated dechorionator.Chemical exposures: Six hpf dechorionated embryos were placed 1 embryo per well in a 96-well plate prefilled with 90 ul of EM using automated embryo placement systems (AEPS). Ten microliters of each row of dilution plate 2 was added to 2 exposure plates. The final DMSO concentration used was 0.64% (vol/vol). Thirty-two embryos were also exposed to 5uM trimethyltin chloride (positive control). Plates were sealed to prevent evaporation and foil covered to reduce light exposure and kept in a 28C incubator. Embryos were statically exposed until 120 hpf. At 24 hpf, embryos were assessed for photomotor response using a custom photomotor response analysis tool (PRAT) and for developmental toxicity endpoints (MO24: mortality at 24 hpf, DP: developmental progression, SM: spontaneous movement, and NC: notochord distortion). At 120 hpf, locomotor activity was measured using Viewpoint Zebralab and assessed for 18 endpoints. Zebrafish acquisition and analysis program (ZAAP), a custom program designed to inventory, acquire, and manage zebrafish data, was used to collect developmental endpoints as either present or absent (i.e., binary responses were recorded). If mortality occurred for an embryo (at either 24 or 120 hpf), the non-mortality endpoints were not measured.
Compound,outcome,AC50
CCCCCCC(C=O)=Cc1ccccc1,inactive,
Cc1ccc(-c2cc(C(F)(F)F)nn2-c2ccc(S(N)(=O)=O)cc2)cc1,inactive,
O=C1c2c(O)cccc2Cc2cccc(O)c21,inactive,
CC(=O)OCC(COC(C)=O)OC(C)=O,inactive,
CCCCCCCCCC[N+](C)(C)[O-],inactive,
O=C1O[C@H]([C@H](O)CO)C(O)=C1O,inactive,
NCCOCCOCCN,inactive,
CC(C)(O)c1ccc(CNC(=O)c2cccnc2Oc2ccc(F)cc2)cc1,inactive,
COc1ccc(OC(F)(F)F)cc1CN[C@H]1CCCN[C@H]1c1ccccc1,,17.9 µM (active)
CC(N)=O,inactive,
CC(C)c1cccc(C(C)C)c1NC(=O)NS(=O)(=O)c1cc(C(C)(C)O)co1,inactive,
C=CCc1ccc(OC)c(OC)c1,inactive,
Cc1cc(Cc2ccc(N)c(C)c2)ccc1N,inactive,
CCc1nc(N)nc(N)c1-c1ccc(Cl)cc1,inactive,
COc1ccc(C(=O)Nc2nc3ccccc3c(NCc3ccccc3)c2C#N)cc1,inactive,
CCCC[C@H]1CN(CC2CCOCC2)C(=O)OC12CCN(C1(C)CCN(C(=O)c3c(C)ncnc3C)CC1)CC2,inactive,
CC(C)NCC(O)c1ccc(O)c(O)c1 (stereo not given),inactive,
O=C(O)CN(CC(=O)O)CC(=O)O,inactive,
C/C=C/c1ccc(OC)cc1,inactive,
Cc1c(C)c2c(c(C)c1O)CCC(C)(COc1ccc(CC3SC(=O)NC3=O)cc1)O2 (stereo not given),inactive,

Compound,outcome,AC50
CCCC(=O)O,inactive,
CCc1cc(C2=C(C(=O)O)N(c3ccccc3C(F)(F)F)S(=O)(=O)c3ccccc32)cc2c1OCO2,inactive,
NC(=Nc1ccccc1)Nc1ccccc1,,0.00546 µM (active)
OCC(CO)n1cnc(-c2ccc(F)cc2)c1-c1ccnc(Oc2ccccc2)n1,inactive,
Nc1nc(=S)c2[nH]cnc2[nH]1,inactive,
CCCCc1nc2cccnc2n1Cc1ccc(-c2ccccc2-c2nnn[nH]2)cc1,inactive,
CS(=O)(=O)c1ccc([C@@H](C[C@H]2CCC(=O)C2)C(=O)Nc2cnccn2)cc1Cl,inactive,
CC(C)c1cccc(C(C)C)c1,inactive,
Cc1occc(=O)c1O,inactive,
Cc1cn([C@H]2C=C[C@@H](CO)O2)c(=O)[nH]c1=O,inactive,
c1ccc2occc2c1,inactive,
CCCCC(CC)COP(=O)(OCC(CC)CCCC)OCC(CC)CCCC (stereo not given),inactive,
O=Cc1ccccc1C=O,,3.08 µM (active)
O=C1OC(c2ccc(O)cc2)(c2ccc(O)cc2)c2ccccc21,inactive,
CC(=O)O,inactive,
CC1(C)C(=O)NC(=O)N1CO,inactive,
OCC(O)CO,inactive,
COC(=O)CCC(=O)OC,inactive,
N[C@@H](Cc1c[nH]c2ccccc12)C(=O)O,inactive,
O=C(O)c1cccnc1,inactive,
